# Measurements: PubChem BioAssay (NCI)
# About 79,000 compounds went through this panel and 15% of them were active in at least one assay; those are over-represented in the sample as a whole. A number with no mark means an inactive call. The source made the active and inactive calls. No stated cut-off is given here; in the data, active means growth inhibition above about 70%; inactive means the rest.
# Experiment: NCI Yeast Anticancer Drug Screen. Data for the sgs1 mgt1 strain (AID 161);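 further: 0% = growth of cultures given vehicle only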
# Details: S. cerevisiae sgs1 mgt1 strain, active compounds read high
# Experimental: Growth inhibition of yeast strains with defined genetic alterations is measured as a screen for potential anti-cancer activity. Selected strains with alterations in DNA damage repair or cell cycle control were exposed to compounds and growth inhibition was measured relative to vehicle treated controls. The strain used in this assay is sgs1 mgt1
# [1] = at 5.0 µM (retest, dose inferred, filed as 0.5)
# [2] = at 50.0 µM (retest, dose inferred, filed as 5.0)
Compound,growth inhibition [1] [%],growth inhibition [2],growth inhibition (at 50.0 µM)
CCOC(=O)c1cc(-c2ccc(Cl)cc2)c([N+](=O)[O-])n1C,10,50%,91.7% (active)
CCN(CC)[P+](c1ccccc1O)(N(CC)CC)N(CC)CC,7,99% (active),64.8%
CC(=O)Oc1cc(-c2cc(OC(C)=O)c(OC(C)=O)c3ccccc23)c2ccccc2c1OC(C)=O,24,85% (active),87% (active)
CC(=O)Nc1ccc(SC(C)=O)cc1,-6,78% (active),60.6%
CCCN(CCC)CC(O)c1cc(-c2ccc(Cl)cc2)nc2c(C)c(Cl)ccc12 (configuration not stated),36,97% (active),98.5% (active)
CC(Br)C(=O)c1ccc2cc(Br)c3ccccc3c2c1 (configuration not stated),2,76% (active),74.5% (active)
O=C(Cc1csc2[n+]1C(=O)/C(=C/c1ccc(Cl)cc1)S2)Nc1ccccc1,2,96% (active),98.9% (active)
CC1C(NNc2ccccc2)Oc2cc3c(cc2C1c1ccccc1O)OCO3 (configuration not stated),-26,97% (active),89.6% (active)
CN(C)C[C@H]1CC[C@@H](CN(C)C)C1=O,1,18%,38.4%
CCCCCCCC1(N=[N+]=[N-])C(=O)c2ccccc2N(C)C1=O (configuration not stated),-7,71% (active),79.5% (active)
N/C(=N\OC(=O)NC(Cl)=C(Cl)Cl)c1cc(C(F)(F)F)cc(C(F)(F)F)c1,-1,95% (active),89.4% (active)
CC(C)(Br)C(=O)/C=C/c1ccc(Cl)c(Cl)c1,33,77% (active),85.8% (active)
O=Nc1c(NO)ccc2nn(-c3ccccc3)nc12,14,99% (active),87.2% (active)
CCC[CH2][Ge]([CH2]CCC)([CH2]CCC)[O]C(=O)C(OC)c1ccccc1 (configuration not stated),59,59%,82.8% (active)
